# Source: PubChem BioAssay (Tox21)
# Several values for one entry are separate records, joined by “and”; a condition that tells them apart may be missing. Identical values can stand only once. Records with an inconclusive call do not appear. Where a call stands in place of a potency, no number is given. The source holds several records for some structures; these can differ, active in one and inactive in another. Activity calls are given as the source filed them. Unless noted, calls come from the whole dose curve.
# Columns and labels:
# [1] = Nuclear factor erythroid 2-related factor 2/antioxidant responsive element (Nrf2/ARE) small molecule agonists: luciferase reporter gene qHTS assay in human keratinocytes (AID 1919969); note: nearly all actives have a fitted effect of over 35% in size; note: potency is the fitted concentration of half-maximal effect
# [2] = target: Gonadotropin-releasing hormone receptor (Homo sapiens) (UniProt P30968); assay: Human gonadotropin-releasing hormone receptor (GnRHR) small molecule agonists, calcium flux assay in GnRHR-HEK293 cells (AID 1920063); note: nearly all actives have a fitted effect of over 35% in size; note: potency is the fitted concentration of half-maximal effect
# Summary of the method: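 We seeded human GnRHR-expressing HEK293 cells for 18 hours, loaded them with calcium dye for an hour at 37 C, added test compounds, and recorded fluorescence intensity kinetically for three minutes.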
# [3] = target: KiSS-1 receptor (Homo sapiens) (UniProt Q969F8); assay: Human kisspeptin (KISS1R) small molecule agonists, calcium flux assay in KISS1R-HEK293 cells (AID 1920064; active = well fitted activation curve with a large enough effect in the repeat runs)
# Summary of the method: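 Kinetic calcium assay, 1 s sampling over 3 min at Ex/Em 480/540, in HEK293 cells engineered with human KISS1R; compounds delivered in DMSO after 1 h dye loading.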
# [4] = p53 small molecule agonists, cell-based qHTS assay with human liver microsomes (AID 1963577);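 note: p53 response element beta-lactamase reporter cells with liver microsomes plus NADPH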
# Summary of the method: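 16 h, 37 C exposure of p53RE-bla cells to compounds with human liver microsomes and NADPH (0.5 mg/mL final each); detection via LiveBLAzer mixture, 2 h dark at room temperature.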
# [5] = p53 small molecule agonists, cell-based qHTS assay with rat liver microsomes (AID 1963578)
# Summary of the method: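 With rat liver microsomes and NADPH present (0.5 mg/mL final each), p53RE-bla cells are treated with compound for 16 h at 37 C. LiveBLAzer detection mixture is then applied for 2 h at room temperature in the dark.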
# [6] = p53 small molecule agonists, cell-based qHTS assay with human liver microsomes: qHTS cell viability counter screen (AID 1963579); note: nearly all actives have a fitted effect of over 45% in size
# Summary of the method: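 In this multiplexed counter screen, the reporter plates were subsequently treated with CellTiter-Glo so that cell viability, reflected by luminescence, could be recorded for p53RE-bla cells dosed 16 h with compounds under microsomal activation (HLM and NADPH).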
# [7] = p53 small molecule agonists, cell-based qHTS assay with rat liver microsomes: qHTS cell viability counter screen (AID 1963580); note: nearly all actives have a fitted effect of over 45% in size
# Summary of the method: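 In HCT-116 cells carrying a p53 response element-bla reporter, compounds were metabolically activated in situ by rat liver microsomes with NADPH over 16 h. Cell ATP content then served as the cytotoxicity measure.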
# [8] = p53 small molecule agonists, cell-based qHTS assay: qHTS cell viability counter screen (AID 1963581); note: nearly all actives have a fitted effect of over 45% in size
# Summary of the method: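 Following 5 h attachment, HCT-116 p53RE-bla cells took up compound for 16 h at 37 C; the reporter was read with B/G FRET substrate (2 h RT), and viability then via CellTiter-Glo ATP luminescence.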
# [9] = target: 5-hydroxytryptamine receptor 2A (Homo sapiens) (UniProt P28223); assay: 5-hydroxytryptamine receptor 2A (HTR2A) small molecule antagonists, cell-based qHTS assay (AID 1963586); note: nearly all actives have a fitted effect of over 45% in size
# Summary of the method: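 Antagonist-mode intracellular calcium assay: DOI (4 nM) added after 5 min compound pre-incubation at room temperature to dye-loaded HTR2A-CHO cells. Fluorescence followed for 3 min, sampled every second.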
# [10] = target: 5-hydroxytryptamine receptor 2A (Homo sapiens) (UniProt P28223); assay: 5-hydroxytryptamine receptor 2A (HTR2A) small molecule agonists, cell-based qHTS assay (AID 1963587); note: nearly all actives have a fitted effect of over 30% in size
# Summary of the method: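 HTR2A-CHO cells, plated 18 h at 37 C/5% CO2, dye-loaded 1 h at 37 C; compounds in DMSO added by pin tool (agonist mode). Intracellular calcium flux read as kinetic fluorescence on FDSS over 2 min at 1 s intervals.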
# [11] = target: Muscarinic acetylcholine receptor M1 (Homo sapiens) (UniProt P11229); assay: Cholinergic receptor muscarinic 1 (CHRM1) small molecule antagonists, cell-based qHTS assay (AID 1963588); note: nearly all actives have a fitted effect of over 40% in size; note: potency is the fitted concentration of half-maximal effect
# Summary of the method: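 CHRM1-CHO calcium-flux assay, antagonist mode. Cells were seeded 18 h, dye-loaded 1 h at 37 C and given compound for 5 min at RT, then acetylcholine was added at 50nM. FDSS fluorescence was read 3 min; 15 concentrations, three runs.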
# [12] = target: Muscarinic acetylcholine receptor M1 (Homo sapiens) (UniProt P11229); assay: Cholinergic receptor muscarinic 1 (CHRM1) small molecule agonists, cell-based qHTS assay (AID 1963589); note: nearly all actives have a fitted effect of over 35% in size
# Summary of the method: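 Measures agonist-induced intracellular calcium rise. Stable human CHRM1 CHO line, 1 h dye load at 37 C, compounds from DMSO, kinetic fluorescence read.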
# [13] = cAMP Responsive Elements (CRE) small molecule agonists, cell-based qHTS assay (AID 1963590)
# Summary of the method: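 A CRE-responsive beta-lactamase reporter in HEK 293T cells was used. Treatment ran 3 h at 37 C; detection used LiveBLAzer B/G FRET substrate for 2 h at room temperature.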
# [14] = cAMP Responsive Elements (CRE) small molecule antagonists, cell-based qHTS assay (AID 1963591; active = well fitted inhibition curve with a large enough effect in the signal ratio in the repeat runs, not every such curve was filed as active; the % refers to the signal ratio)
# Summary of the method: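 HEK293T cells carrying a CRE-driven beta-lactamase reporter receive compound and NKH477 (0.25 uM final) for 3 h. Fluorescence from LiveBLAzer B/G FRET substrate is read after 2 h at room temperature.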
# [15] = target: Beta-2 adrenergic receptor (Homo sapiens) (UniProt P07550); assay: Adrenergic beta2 receptor (ADRB2) small molecule antagonists, cell-based qHTS assay (AID 1963592); note: nearly all actives have a fitted effect of over 50% in size; note: potency is the fitted concentration of half-maximal effect
# Summary of the method: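 Cells (CHO, stable ADRB2 overexpression) incubated 18-20hr at 37C; compounds added from DMSO; agonist mix (1nM isoproterenol, 100uM IBMX, 25uM Ro-20-1724) added; 0.5hr RT; d2-cAMP and anti-cAMP-cryptate added; 1hr RT; 665/615 nm read.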
# [16] = target: Beta-2 adrenergic receptor (Homo sapiens) (UniProt P07550); assay: Adrenergic beta2 receptor (ADRB2) small molecule agonists, cell-based qHTS assay (AID 1963593);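 note: CHO cells stably overexpressing human ADRB2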
# Summary of the method: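 CHO cells stably over-expressing ADRB2 were plated overnight at 37C, then dosed with compounds plus a stimulation mix containing 100uM IBMX and 25uM Ro-20-1724 for 0.5hr at room temperature. cAMP was measured by HTRF competition, 1hr.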
# [17] = target: D(2) dopamine receptor (Homo sapiens) (UniProt P14416); assay: Dopamine D2 receptor (DRD2) small molecule antagonists, cell-based qHTS assay (AID 1963595; active = well fitted inhibition curve with a large enough effect in the signal ratio in the repeat runs, with a control signal flat; the % refers to the signal ratio; note: potency is the fitted concentration of half-maximal effect)
# Summary of the method: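 Stable D2 receptor HEK293 line, 24 h after seeding. Compound preincubated 10 min, then quinpirole (12 nM) with forskolin analogue NKH477 (200 nM), 30 min, room temperature. Detection by time-resolved FRET of cAMP.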
# [18] = G protein-coupled receptor (GPCR) small molecule agonists, calcium flux assay: HEK293 wild type cell line counter screen (AID 1920065)
# Summary of the method: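 Calcium-sensitive dye, loaded 1 h at 37 C into cells cultured 18 h, reports compound-evoked calcium release as fluorescence (Ex/Em 480/540), measured over 3 min. Agonist mode; 15-point titrations, triplicate.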
# [19] = p53 small molecule agonists, cell-based qHTS assay (AID 1963582; active = well fitted activation curve with a large enough effect in the signal ratio in the repeat runs, not every such curve was filed as active; the % refers to the signal ratio)
# Summary of the method: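 In this cell-based concentration-response screen, a p53 response element drives beta-lactamase; cells received DMSO-borne compounds after 5 h culture and were incubated a further 16 h before FRET substrate development.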
# [20] = target: D(2) dopamine receptor (Homo sapiens) (UniProt P14416); assay: Dopamine D2 receptor (DRD2) small molecule agonists, cell-based qHTS assay (AID 1963594); note: nearly all actives have a fitted effect of over 35% in size
# Summary of the method: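 HEK293 cells stably expressing DRD2 were cultured 24 h at 37 C, then given Ro20-1724 (0.1 mM final) and compounds for 10 min at room temperature. NKH477 (200nM) was then added for 30 min. cAMP was read by HTRF.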
# Chain of KiSS-1 receptor (Homo sapiens) (Q969F8 whole entry, looked up): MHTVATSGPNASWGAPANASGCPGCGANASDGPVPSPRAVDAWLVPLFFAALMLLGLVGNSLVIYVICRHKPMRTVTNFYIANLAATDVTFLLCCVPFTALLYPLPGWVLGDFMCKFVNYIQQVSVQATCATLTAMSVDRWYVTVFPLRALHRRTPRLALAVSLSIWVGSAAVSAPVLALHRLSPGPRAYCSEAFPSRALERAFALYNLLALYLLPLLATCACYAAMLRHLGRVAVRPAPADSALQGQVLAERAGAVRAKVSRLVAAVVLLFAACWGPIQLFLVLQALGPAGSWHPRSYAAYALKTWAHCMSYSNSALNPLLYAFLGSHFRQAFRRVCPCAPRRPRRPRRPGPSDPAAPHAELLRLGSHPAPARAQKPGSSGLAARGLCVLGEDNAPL
# Chain of D(2) dopamine receptor (Homo sapiens) (P14416 whole entry, looked up): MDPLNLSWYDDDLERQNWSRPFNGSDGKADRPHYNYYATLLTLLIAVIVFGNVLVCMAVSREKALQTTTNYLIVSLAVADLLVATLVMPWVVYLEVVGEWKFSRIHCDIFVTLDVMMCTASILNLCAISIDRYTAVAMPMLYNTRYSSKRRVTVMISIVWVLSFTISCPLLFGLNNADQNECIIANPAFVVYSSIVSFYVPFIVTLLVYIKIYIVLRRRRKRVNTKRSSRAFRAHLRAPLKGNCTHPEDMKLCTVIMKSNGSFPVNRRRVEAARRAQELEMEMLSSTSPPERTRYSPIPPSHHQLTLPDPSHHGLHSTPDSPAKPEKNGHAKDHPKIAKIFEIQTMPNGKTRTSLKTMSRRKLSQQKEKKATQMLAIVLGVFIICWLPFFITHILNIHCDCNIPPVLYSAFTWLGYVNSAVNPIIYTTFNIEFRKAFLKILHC
# Chain of Beta-2 adrenergic receptor (Homo sapiens) (P07550 whole entry, looked up): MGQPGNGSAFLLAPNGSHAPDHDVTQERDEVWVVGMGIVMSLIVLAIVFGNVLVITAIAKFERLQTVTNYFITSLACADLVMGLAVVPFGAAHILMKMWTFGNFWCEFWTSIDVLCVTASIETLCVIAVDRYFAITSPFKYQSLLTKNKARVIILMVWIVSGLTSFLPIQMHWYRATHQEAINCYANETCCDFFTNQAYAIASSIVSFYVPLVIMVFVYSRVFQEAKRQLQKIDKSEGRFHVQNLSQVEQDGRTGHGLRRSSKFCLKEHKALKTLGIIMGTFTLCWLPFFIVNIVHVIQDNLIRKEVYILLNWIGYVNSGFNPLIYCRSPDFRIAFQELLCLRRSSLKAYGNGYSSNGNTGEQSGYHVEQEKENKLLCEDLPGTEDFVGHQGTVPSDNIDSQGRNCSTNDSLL
# Chain of Muscarinic acetylcholine receptor M1 (Homo sapiens) (P11229 whole entry, looked up): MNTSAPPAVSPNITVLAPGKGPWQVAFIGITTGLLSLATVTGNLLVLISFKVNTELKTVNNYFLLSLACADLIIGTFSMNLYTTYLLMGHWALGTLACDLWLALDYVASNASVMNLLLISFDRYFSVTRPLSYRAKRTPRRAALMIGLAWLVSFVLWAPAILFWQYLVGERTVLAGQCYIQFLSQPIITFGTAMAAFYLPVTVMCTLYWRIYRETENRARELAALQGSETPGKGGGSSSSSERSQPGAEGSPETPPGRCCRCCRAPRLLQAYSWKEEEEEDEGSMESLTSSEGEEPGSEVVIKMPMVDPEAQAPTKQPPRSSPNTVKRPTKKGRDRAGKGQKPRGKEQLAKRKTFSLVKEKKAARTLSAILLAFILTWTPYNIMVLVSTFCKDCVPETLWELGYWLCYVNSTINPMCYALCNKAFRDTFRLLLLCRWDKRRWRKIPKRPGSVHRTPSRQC
# Chain of Gonadotropin-releasing hormone receptor (Homo sapiens) (P30968 whole entry, looked up): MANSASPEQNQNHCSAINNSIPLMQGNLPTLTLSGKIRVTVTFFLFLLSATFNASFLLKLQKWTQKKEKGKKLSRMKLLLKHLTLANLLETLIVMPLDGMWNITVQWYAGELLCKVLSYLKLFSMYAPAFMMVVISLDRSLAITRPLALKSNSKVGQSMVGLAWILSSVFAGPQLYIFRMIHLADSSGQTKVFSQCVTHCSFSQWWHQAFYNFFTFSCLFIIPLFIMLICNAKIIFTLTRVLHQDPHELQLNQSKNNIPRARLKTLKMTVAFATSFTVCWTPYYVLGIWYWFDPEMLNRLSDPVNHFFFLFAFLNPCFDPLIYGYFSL
# Chain of 5-hydroxytryptamine receptor 2A (Homo sapiens) (P28223 whole entry, looked up): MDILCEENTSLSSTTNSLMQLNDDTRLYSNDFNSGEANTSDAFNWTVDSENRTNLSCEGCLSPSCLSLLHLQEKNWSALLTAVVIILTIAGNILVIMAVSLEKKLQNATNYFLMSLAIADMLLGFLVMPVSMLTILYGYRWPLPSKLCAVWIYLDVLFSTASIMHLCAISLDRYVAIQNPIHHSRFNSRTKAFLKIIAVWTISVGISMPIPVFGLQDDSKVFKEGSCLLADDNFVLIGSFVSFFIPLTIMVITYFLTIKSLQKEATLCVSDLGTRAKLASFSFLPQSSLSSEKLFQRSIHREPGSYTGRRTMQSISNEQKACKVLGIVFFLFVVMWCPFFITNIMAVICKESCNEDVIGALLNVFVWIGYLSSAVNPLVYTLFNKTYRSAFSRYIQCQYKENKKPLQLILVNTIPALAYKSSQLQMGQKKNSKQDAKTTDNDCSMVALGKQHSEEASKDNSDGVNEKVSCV
Structure (SMILES),Potency [1],Potency [2],Potency [3],Potency [4],Potency [5],Potency [6],Potency [7],Potency [8],Potency [9],Potency [10],Potency [11],Potency [12],Potency [13],Potency [14],Potency [15],Potency [16],Potency [17],Potency [18],Potency [19],Potency [20]
CN(C)C,inactive,inactive,inactive,inactive,inactive,inactive,inactive,inactive,inactive,inactive,inactive,inactive,inactive,inactive,inactive,inactive,inactive,,,
Cc1ccc(C(C)C)cc1,inactive,inactive,,inactive,inactive,inactive,inactive,inactive,inactive,inactive,,inactive,inactive,inactive,inactive,inactive,inactive,inactive,inactive,inactive
O=[N+]([O-])c1cc(C(F)(F)F)ccc1Cl,,inactive,inactive,inactive,,inactive,inactive,inactive,inactive,inactive,inactive,inactive,inactive,inactive,inactive,inactive,inactive,inactive,inactive,inactive
Cc1cccc(O)c1,inactive,,inactive,inactive,inactive,inactive,inactive,inactive,inactive,inactive,inactive,inactive,inactive,,inactive,,inactive,inactive,inactive,inactive
NC1CCCCC1,inactive,inactive,inactive,,,inactive,inactive,inactive,inactive,,inactive and 4.7 nM (active),inactive,inactive,inactive,inactive,inactive,inactive,inactive,,inactive
Nc1ccc(Cl)cc1Cl,,inactive,inactive,inactive,inactive,inactive,inactive,inactive,inactive,,inactive,inactive,inactive,inactive,inactive,inactive,inactive,inactive,inactive,inactive
O=C(O)C1=NN(c2ccc(S(=O)(=O)O)cc2)C(=O)C1,inactive,,inactive,inactive,inactive,inactive,inactive,inactive,inactive,inactive,inactive,inactive,inactive,inactive,inactive,inactive,,inactive,inactive,inactive
CC(=O)Oc1ccc(C(c2ccc(OC(C)=O)cc2)c2ccccn2)cc1,121 nM (active) and 841 nM (active),inactive,inactive,inactive,inactive,inactive,inactive,inactive,,,,,,,inactive,inactive,inactive,,,
CNC[C@H](O)c1ccc(O)c(O)c1,,110 nM (active) and 233 nM (active),inactive,inactive,inactive,inactive,inactive,inactive,,,,,,inactive,,,13 µM (active),inactive,inactive,inactive
ClC/C=C/CCl,inactive,,inactive,inactive,inactive,inactive,inactive,inactive,inactive,inactive,inactive,inactive,inactive,inactive,inactive,,inactive,inactive,inactive,inactive
CC1=C(C)S(=O)(=O)CCS1(=O)=O,6.73 µM (active) and 8.63 µM (active),inactive,inactive,inactive,inactive,inactive,inactive,inactive,inactive,inactive,inactive,inactive,inactive,inactive,inactive and 13.7 µM (active),,inactive,,inactive,inactive
Oc1cccc(O)c1,inactive,,inactive,inactive,inactive,inactive,inactive,inactive,inactive,inactive,inactive,inactive,inactive,inactive,inactive,,inactive,inactive,inactive,inactive
O=c1[nH]c(=O)n([C@H]2C[C@H](O)[C@@H](CO)O2)cc1Br,,inactive,inactive,inactive,inactive,inactive,inactive,inactive,inactive,inactive,inactive,inactive,,inactive,inactive,inactive,inactive,inactive,inactive,inactive
